# Reference: PubChem BioAssay AID504652 (National Center for Advancing Translational Sciences (NCATS), 2011)
# Among all 360,000 compounds or so, about 11,000 (3.1%) were called active. Shown is part of a subset that was picked to be rich in actives. Unmarked numbers belong to inactive results. Rule as the data show it: active = activity change below about -30%; inactive = the rest.
# Molecular target: D(1A) dopamine receptor (Homo sapiens) (UniProt P21728)
# Assay: Antagonist of Human D 1 Dopamine Receptor: qHTS
# Conditions: HEK293 TREx D1 cells, calcium flux, dopamine EC80; at 10 µM; hits give low values
# Outline: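 Kinetic fluorescence of a calcium dye serves as the read-out. D1-expressing Hek293 Trex cells, induced overnight at 30 C, are exposed to compound for 180 s before an EC80 dopamine addition, then read 180 s further.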
# % is scaled to controls: 0 for no effect and ±100 for the full control effect.
# Chain of D(1A) dopamine receptor (Homo sapiens) (P21728 whole entry, looked up): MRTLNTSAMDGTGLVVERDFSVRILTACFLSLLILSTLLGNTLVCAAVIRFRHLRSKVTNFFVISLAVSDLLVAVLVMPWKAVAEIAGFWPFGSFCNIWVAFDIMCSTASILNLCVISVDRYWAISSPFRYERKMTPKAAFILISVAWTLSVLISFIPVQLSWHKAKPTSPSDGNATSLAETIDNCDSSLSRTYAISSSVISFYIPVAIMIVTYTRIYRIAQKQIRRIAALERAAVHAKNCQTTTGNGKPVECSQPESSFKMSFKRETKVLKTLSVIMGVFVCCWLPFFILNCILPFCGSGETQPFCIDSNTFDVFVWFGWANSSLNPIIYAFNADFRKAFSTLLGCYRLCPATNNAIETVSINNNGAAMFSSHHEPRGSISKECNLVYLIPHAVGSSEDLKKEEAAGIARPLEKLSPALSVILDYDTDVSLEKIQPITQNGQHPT
row,SMILES,"activity change, negative = inhibition"
1,CCn1c(SCc2cc(=O)n3ccsc3n2)nc2ccccc21,-2.02%
2,O=C(NCCCN1CCOCC1)c1ccccc1NS(=O)(=O)c1ccc(F)cc1,-51.4% (active)
3,COc1ccc(CN(C)C(=O)CC(c2ccccc2)c2ccccc2)cc1,-31.6% (active)
4,Cc1ccccc1CNC(=O)CSc1nnc(C)c2c(C)n(-c3ccccc3)nc12,-8.46%
5,CCc1ccc(NC(=O)CSc2nc3c([nH]c4ccccc43)c(=O)n2-c2cccc(OC)c2)cc1,-24.8%
6,Cn1nc(C(F)(F)F)c2cc(C(=O)N3CCOCC3)sc21,6.73%
7,CN(C)CCCN(C(=O)c1ccc(S(=O)(=O)N2CCCc3ccccc32)cc1)c1nc2ccc(F)cc2s1,-31.4% (active)
8,CC(C)(C)OC(=O)N1CCC(c2c(C(=O)N3CCN(c4cccc(Cl)c4)CC3)cnn2-c2cccc(Cl)c2)CC1,-2.09%
9,CCS(=O)(=O)N1CCC(n2c(C)nc3cccnc32)CC1,12.3%
10,Cc1ccc(Cl)cc1NC(=O)NC1COc2ccccc2C1 (centres undefined),-23%
11,CC(=O)Nc1ccc(NC(=O)C2CCCN(S(=O)(=O)c3ccc(Cl)cc3)C2)cc1 (centres undefined),-19.3%
12,COc1ccc(C2=NOC(Cn3nc(C(=O)NCc4ccc5c(c4)OCO5)cc3-c3ccccc3)C2)cc1 (centres undefined),-33.6% (active)
13,COc1ccccc1C(C)NC(=O)Cc1ccsc1 (centres undefined),-36.8% (active)
14,NS(=O)(=O)c1ccc(CCNC(=O)CCCCCn2c(=O)[nH]c3ccccc3c2=O)cc1,5.32%
15,O=C(NC(=O)c1cc(OCC(F)(F)F)ccc1OCC(F)(F)F)Nc1ccccc1,-35% (active)
16,CN(Cc1ccccc1)C(=O)c1cn(C)c2ccc(S(=O)(=O)N(C)C3CCCCC3)cc2c1=O,-6.93%
17,Cc1ccc(C(=O)NC2CCN(C#N)CC2)cc1,-16%
18,Cc1cc(OCC(=O)NCC2(N(C)C)CCCCC2)cc(C)c1Cl,1.84%
19,CC(NC(=S)Nc1ccc(OC(F)F)cc1)c1ccc(F)cc1 (centres undefined),-35.4% (active)
20,O=Cc1c(Nc2ccccc2Cl)nc2ccccn2c1=O,9.2%
21,O=C(CSc1nc(-c2cccc(F)c2)[nH]c1-c1ccccc1)Nc1ccc2c(c1)OCO2,-4.86%
22,CN(C)c1ccc(C(=O)NCC(=O)OC(C(=O)Nc2cc(C(F)(F)F)ccc2Cl)c2ccccc2)cc1 (centres undefined),-15.1%
23,Cc1cccc(OCCSc2nc3ccc(NC(=O)COc4ccccc4C)cc3s2)c1,5.79%
24,CCOc1cc(C(=O)NCCc2csc3nc(-c4ccc(C)cc4)nn23)cc(OCC)c1OCC,3.63%
25,CCCCN(CC)C(=O)c1c[nH]c2ccc(S(=O)(=O)Nc3cccc(OC)c3)cc2c1=O,16.9%
26,O=C(CSc1ccccc1)Nc1ccc(C(=O)Nc2cccc(O)c2)cc1,-29.1%
27,CCOc1ccccc1C(=O)NC1(C(F)(F)F)NC(=O)N(CCc2ccc(OC)c(OC)c2)C1=O (centres undefined),12%

row,SMILES,"activity change, negative = inhibition"
1,CSc1ccc(CCNC(=O)c2cnn(-c3ccccc3)c2-n2cccc2)cc1,1.42%
2,O=S1(=O)CCC(NC(=S)SCc2ccccc2Br)C1 (centres undefined),-63% (active)
3,Cc1oc2ccc(O)c(CN3CCC(C)CC3)c2c1C(=O)Nc1ccccc1,7.02%
4,COC(=O)c1cc(NC(=O)c2cccnc2)ccc1N1CCOCC1,1.15%
5,CCOc1cc(/C=C(\C#N)C(=O)Nc2ccccc2C)ccc1OCc1cc(=O)n2nc(CC)sc2n1,4.8%
6,COc1ccc(C(=O)Nc2onc3c2CCCC3)cc1,-17.5%
7,C#CCOCCOCCOCCNc1nc(N2CCN(C(=O)[C@H](CCC(=O)O)n3cc(C(N)CO)nn3)CC2)nc(N2CCN(C(=O)[C@H](CCCCN)n3cc(C(N)CC(C)C)nn3)CC2)n1 (some centres undefined),-32.3% (active)
8,CCCCN(CCCNC(=O)c1cc(Nc2ccccc2OC)nc2ccccc12)c1ccccc1,-1.02%
9,CCOc1ccccc1N(CC)C(=O)Nc1cn(C)c(=O)c2ccccc12,-33.9% (active)
10,COc1ccc(C(=O)NCCNc2ccc([N+](=O)[O-])cn2)cc1,-8.65%
11,COc1ccccc1N1CCN(Cc2cc(OC)c3c(c2)OCO3)CC1,-0.813%
12,COc1ccc(OC)c(NC(=O)Cn2c(=O)n(Cc3ccccc3)c(=O)c3ccccc32)c1,-5.43%
13,O=[N+]([O-])c1cc(S(=O)(=O)CCCN2CCOCC2)ccc1F,-12.6%
14,CC(C)(COC(=O)Nc1ccccc1)COC(=O)Nc1ccccc1,-3.78%
15,COc1ccc2c(c1)c(=O)c(S(=O)(=O)c1ccc(F)cc1)cn2CC(=O)Nc1ccc(C)cc1C,-20%
16,Cc1ccc(NC(=O)NC(=O)c2ccccc2)cc1F,-1.14%
17,COc1cc(OC)c(C2C=C(C(=O)O)Nc3ncnn32)cc1OC (centres undefined),4.4%
18,COc1ccc(OC)c(-c2nc(C(N)=O)c3c(n2)n(-c2ccc4c(c2)OCO4)c(=O)n3C)c1,-6.79%
19,COc1cccc(-n2c(=O)c3c(C)c(C(=O)N(C)C)sc3n(Cc3cccc(C)c3)c2=O)c1,4.64%
20,O=C(Nc1cc(C(F)(F)F)ccc1Cl)c1cc2nc(-c3ccc4c(c3)OCO4)cc(C(F)(F)F)n2n1,12.4%
21,Cc1noc(C)c1-c1ccc2ncnc(NCc3ccc(F)c(F)c3)c2c1,-25.4%
22,Cc1c(C(=O)NCc2ccccc2Br)oc2ccc3c(c12)C(=O)CC(C)(C)O3,-29.9%
23,O=C(C1CCC1)N1CCN(c2ccccc2)CC1,6.47%
24,COc1ccc(-c2noc(CSc3nc(C)cc(=O)[nH]3)n2)cc1OC,12.5%
25,COc1cc2c(cc1OC)C(COc1ccc(F)cc1)N(C(=O)c1ccccc1F)CC2 (centres undefined),1.87%
26,CCOc1ccc(N(CC)C(=O)C2CCN(S(=O)(=O)c3cccc4nonc34)CC2)cc1,-22%
27,Cc1c(C(=O)N(C)C)sc2c1c(=O)n(-c1ccc(F)cc1)c(=O)n2CC(=O)N(C)c1ccccc1,-0.832%
